# Laboratory results: the supplement of paper PMC7057948, “A genome-wide approach for identification and characterisation of metabolite-inducible systems” (Nature Communications, 2020)
# System: BadR/P_H16_RS27200 cyclohexanecarboxylate biosensor (pEH159)
# Test: relative induction of RFP reporter vs primary effector (background-corrected); higher = stronger activation of the biosensor
# Details: inducer concentration 5 mM; 6 h; Cupriavidus necator H16; minimal medium + 0.4% gluconate
# Description: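 C. necator H16 strains, each carrying one of 21 transcription factor/inducible promoter–mRFP biosensor plasmids, were grown in minimal medium in 96-well plates (robotic platform). Each was exposed to 46 structurally or metabolically related compounds at 5 mM at 30 °C. OD-normalised RFP fluorescence was read 6 h later and expressed as relative induction (%) = 100 × (FL compound − FL uninduced)/(FL primary inducer − FL uninduced); mean of n=4.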
# 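Note: RFP excited at 585 nm with emission read at 620 nm, culture medium blanks subtracted from fluorescence and absorbance prior to normalisation.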
row,SMILES,relative induction of RFP reporter
1,N[C@@H](Cc1c[nH]c2ccccc12)C(=O)O [L-tryptophan],-0.253%
2,NC(=O)CC[C@H](N)C(=O)O [L-glutamine],-0.359%
3,O=C(O)CC(=O)C(=O)O [oxaloacetate],-0.113%
4,O=c1cc[nH]c(=O)[nH]1 [uracil],-0.342%
5,NCCc1ccc(O)c(O)c1 [dopamine],1.95%
6,O=C(O)c1ccc(O)cc1 [4-hydroxybenzoate],0.236%
7,Oc1ccccc1 [phenol],-0.423%
8,O=C(O)C(O)c1ccccc1 (stereo not given) [mandelic acid],0.747%
9,O=C(O)c1cccnc1 [nicotinate],-0.229%
10,O=C(O)C1=CCCCC1 [cyclohexene-1-carboxylate],80.5%
11,OC[C@@H](O)[C@@H](O)[C@H](O)[C@H](O)CO [D-mannitol],-0.47%
12,Oc1cccc(O)c1 [resorcinol],0.33%
13,NCC(O)C(=O)O (stereo not given) [3-amino-2-hydroxypropanoate],0.0183%
14,O=c1[nH]cnc2nc[nH]c12 [hypoxanthine],-0.186%
15,Cn1cnc2c1c(=O)[nH]c(=O)n2C [theobromine],0.638%
16,O=C(O)c1cc(=O)c2ccccc2[nH]1 [kynurenate],-0.549%
17,O=C(O)CNC(=O)c1ccccc1 [N-benzoylglycine],-0.675%
18,O=CC(=O)O [glyoxylate],-0.137%
19,C[C@@H](O)C(=O)O [D-lactate],-0.262%
20,O=C(O)C(O)C(=O)O [tartronic acid],-0.292%

row,SMILES,relative induction of RFP reporter
1,"O=C(O)/C=C\C=C/C(=O)O [cis,cis-muconate]",-0.641%
2,NCC(=O)O [glycine],-0.419%
3,O=S(=O)(O)CCO [isethionate],0.494%
4,Cn1c(=O)c2c(ncn2C)n(C)c1=O [caffeine],-0.151%
5,NCCS(=O)(=O)O [taurine],-0.635%
6,N[C@@H](CC(=O)O)C(=O)O [L-aspartate],-0.282%
7,CC(N)CC(=O)O (stereo not given) [3-aminobutanoate],-0.361%
8,"O=C(O)c1c(O)cccc1O [2,6-dihydroxybenzoate]",0.241%
9,CC(=O)CCC(=O)O [levulinic acid],0.15%
10,C[C@H](N)C(=O)O [L-alanine],-0.206%
11,CCCC(=O)O [butyric acid],0.491%
12,Oc1ccccc1O [catechol],1.99%
13,O=C(O)/C=C/C(=O)O [fumarate],-0.161%
14,O=C(O)C[C@H](O)C(=O)O [L-malate],-0.0424%
15,O=C(O)CCC(=O)O [succinate],-0.371%
16,O=C(O)[C@@H](O)[C@@H](O)[C@H](O)[C@@H](O)C(=O)O [glucarate],-0.576%
17,CCC(=O)O [propanoate],-0.236%
18,O=C(O)C1=C[C@@H](O)[C@@H](O)[C@H](O)C1 [shikimate],0.552%
19,O=C(O)C1CCCC1 [cyclopentane-1-carboxylate],10.9%
20,"NC(C(=O)O)c1ccccc1 (racemic) [D,L-2-phenylglycine]",-0.673%
